A selection: hits, their analogues and other compounds. The true share with any hit is near 6.1%.
ERG Ets-DNA blk = inhibitors of human ERG Ets domain-DNA interaction; fluorescence polarization, His-ERG Ets domain / labelled DNA; Potency, µM (highest dose often 76.9 µM), inactives show top-dose FP activity, negative = inhibition, actives largely listed as inhibitors; actives 0.028% (n = 370,000); AID 624246; active = well fitted inhibition curve with a large enough effect in the polarisation, with a control signal flat; inconclusive = small, poorly fitted or top-dose-only effect, or effect the other way, or a change in a side signal; inactive = no such curve, though single readings can be large or run the other way; the % refers to the polarisation;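 note: polarization taken with two DNA probes labelled with fluorescein and Texas red; potency is the fitted concentration of half-maximal effect; % of control where 0% means no effect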
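His-tagged ERG Ets domain (1 uM in the protein solution; 300mM KCl, 50mM Tris-HCl, 1mM EDTA, 1mM DTT, pH 7.5) received compound, then a probe mix of 5 nM fluorescein-DNA and 100nM Texas-615-DNA. Fluorescence polarization was read for both dyes.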
D1 PAM = human D1 dopamine receptor positive modulation | HEK293 TREx D1 cells, calcium flux, dopamine EC20 potentiation | potentiation, % at 10 µM | actives 0.036% (n = 360,000) | AID 504651; in the data active = potentiation above about 30%; note: 0% is about no effect
D3 antag = D3 dopamine receptor (human) antagonism. AID 652054. actives 2.5% (n = 360,000). D3R cells, DiscoveRx beta-arrestin luminescence, antagonist mode; stronger effect = lower value. max response, negative = inhibition, %; in the data active = max response below about -50%; inconclusive = no clear call, values can overlap the other calls; note: % is set by controls: 0 for no effect and ±100 for the full control effect
Target sequence (P35462 whole entry, looked up): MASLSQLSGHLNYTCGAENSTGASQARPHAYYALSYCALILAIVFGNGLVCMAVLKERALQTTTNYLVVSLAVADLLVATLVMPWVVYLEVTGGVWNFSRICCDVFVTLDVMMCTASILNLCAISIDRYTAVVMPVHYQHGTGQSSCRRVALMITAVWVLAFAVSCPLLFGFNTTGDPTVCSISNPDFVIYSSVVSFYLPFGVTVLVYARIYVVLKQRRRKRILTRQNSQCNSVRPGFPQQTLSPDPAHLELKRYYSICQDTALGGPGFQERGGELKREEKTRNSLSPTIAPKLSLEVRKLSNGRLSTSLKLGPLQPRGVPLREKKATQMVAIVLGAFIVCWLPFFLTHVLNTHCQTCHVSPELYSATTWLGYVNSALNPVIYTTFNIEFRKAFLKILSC
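Cells expressing the human receptor were seeded at 1500 cells/well, incubated overnight at 37 degrees C in 5% CO2, then exposed to library compounds with dopamine controls for 90 minutes at 37 degrees C before luminescent detection.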
D1 ag = activates the human D1 dopamine receptor | P21728 | HEK293 T-REx D1 cells, calcium flux, agonist mode | activation, % at 2 µM | actives 1% (n = 360,000) | AID 504660; in the data active = activation above about 30%; note: 0% is about no effect
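Inducible HEK293 T-REx D1 cells, force-coupled to calcium signalling, were plated at 4000 cells/well with tetracycline and held overnight at 30 C. After no-wash calcium dye loading, compound-evoked calcium rise over 180 s flagged agonists.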
DRD3 agonist = activates the human D3 dopamine receptor; P35462; D3R DiscoveRx beta-arrestin cells, luminescence, 90 min; max activation, %; actives 0.58% (n = 410,000); in the data active = max activation above about 30%; note: 0% is about no effect
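Cells at 1500/well, incubated overnight, then treated with pinned compounds (dopamine as control) for 90 min at 37 degrees C. DiscoveRx reagent added for 30 - 60 minutes at room temperature; luminescence read.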
D1 antag = human D1 dopamine receptor antagonism. actives 3.2% (n = 360,000). HEK293 TREx D1 cells, calcium flux, dopamine EC80; stronger effect = lower value. activity change, negative = inhibition, % at 10 µM. P21728; in the data active = activity change below about -30%; note: % is set by controls: 0 for no effect and ±100 for the full control effect
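Compound effects on dopamine-evoked calcium signalling were measured in tetracycline-induced HEK293 Trex D1 cells. Dopamine at EC80 followed a 180 s compound pre-read, and fluorescence was tracked kinetically for 180 s more.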
* = called active by the depositor; ? = inconclusive; / = not tested or not shown; ! = not active in a repeat.

SMILES | ERG Ets-DNA blk | D1 PAM | D3 antag | D1 ag | DRD3 agonist | D1 antag
O=C(NCc1cccc(Cl)c1)N1CCN(S(=O)(=O)c2ccccc2F)CC1 | 18% | -2 | -4 | 2 | 18 | 0
N#CC1=C(N)C(C#N)(C#N)C(c2cccnc2)C2CN(C(=O)OCc3ccccc3)CC=C12 (stereo unspecified) | 7% | -4 | -74* | -1 | -6 | 7
CN(c1cccc(NS(=O)(=O)c2ccccc2)c1)S(C)(=O)=O | -1% | -5 | 11 | 3 | 0 | -37*
Cc1ccc(C(=O)N2CCN(c3ccc(NC(=O)c4cccnc4)cc3)CC2)cc1 | -2% | -6 | 7 | -1 | 3 | -31*
O=C(NN1CCCCC1)c1cccc(COc2ccc(Cl)cc2)c1 | -8% | -3 | 10 | 5 | 17 | -31*
COc1ccc(C(=O)CC(Sc2ccccc2N)c2ccc(OC)cc2)cc1 (stereo unspecified) | / | / | 0 | / | 3 | /
Cc1cccc(C(=O)OCCN2CCOCC2)c1 | -5% | -1 | 9 | 6 | -3 | -9
COC(=O)c1ccc(C2C(C(C)=O)=C(C)Nc3ncnn32)cc1 (stereo unspecified) | 12% | 2 | -74* | 1 | -3 | 2
CCOc1ccccc1C(=O)NCCN1CCC(n2c(=O)[nH]c3ccccc32)CC1 | / | / | -29 | / | -14 | /
CCCN1CCC(NC(=O)Nc2ccc(F)cc2F)CC1 | 10% | -2 | -53* | 1 | -4 | -4
O=C(Cn1cc(S(=O)(=O)Cc2cccc(Cl)c2)c2ccccc21)NCc1ccccc1Cl | 3% | 2 | / | 4 | -4 | -3
CCOC(=O)c1ccc(CC(=O)c2ccc(O)c(O)c2O)o1 | 1% | 1 | -11 | 7 | -2 | -48*
Cc1ccc(Cl)cc1-n1ncc2c(NCCc3ccccc3)ncnc21 | -10% | -1 | / | -3 | 11 | -2
NC(=O)COc1ccc(=O)n(-c2ccccc2)n1 | -3% | / | 24 | 3 | 5 | -42*
CC(=O)Nc1nonc1-c1nc2ccccc2n1Cc1ccccc1Br | 3% | -2 | / | 1 | -4 | -70*
O=C(Nc1ccccc1)OCCN1CCOCC1 | -4% | / | -1 | / | 8 | /
COc1ccc(N2CCN(S(=O)(=O)c3ccc4c(c3)NC(=O)C(C)S4)CC2)cc1 (stereo unspecified) | 6% | 2 | 10 | 14 | 19 | -38*
CCC(=O)c1ccc(OCC(O)CNCc2ccc(F)cc2)cc1 (stereo unspecified) | 11% | -1 | -16 | 10 | 4 | -5
CCC(=O)c1ccc2c(c1)N(CCCN(C)C)c1ccccc1S2 | 6% | / | -109* | / | -90 | /
Cc1ccc(CSCc2ccc(C(=O)NCCc3ccc(Cl)cc3)o2)cc1 | -3% | -3 | / | 25 | -1 | -41*
COc1cc(/C=C2\CCCc3c2nc2ccccc2c3C(=O)O)cc([N+](=O)[O-])c1O | 9% | / | -100* | 2 | -30 | -4
O=[N+]([O-])c1cccc(/C=N\N=C2c3ccccc3-c3ccccc32)c1O | / | 5 | -74* | -1 | -13 | -21
CCNC(=O)COc1cc(C)c(Cl)c(C)c1 | -11% | 0 | 12 | 0 | -4 | -8
CCN1CCc2c(sc3c2c(NCc2ccco2)nc2nnnn23)C1 | 0% | 4 | -65* | 2 | 2 | -3
CCn1c(CNC(=O)c2ccco2)nnc1SCCOc1ccccc1 | -8% | -3 | 4 | 0 | -5 | -1
SMILES | ERG Ets-DNA blk | D1 PAM | D3 antag | D1 ag | DRD3 agonist | D1 antag
CC(=O)N1CN(C2CCS(=O)(=O)C2)Cc2c1sc1c2CCCC1 (stereo unspecified) | 7% | 2 | -56* | 1 | 9 | -7
CCN(CC)C(=O)c1n[nH]c(=O)c2ccccc12 | -1% | -2 | -96* | 3 | 5 | 1
CCOC(=O)c1c(-c2ccccc2)csc1NC(=O)/C(C#N)=C\c1ccc(O)c(OC)c1 | 46% | / | 5 | / | 15 | /
Cc1cccc(OCCNS(=O)(=O)c2ccc(Cl)cc2)c1 | -1% | 7 | 3 | 4 | 4 | -8
Cc1nc2ccccn2c1C(=O)/C=C/c1ccc(F)cc1 | 3% | -3 | -23 | 5 | -4 | -7
Cc1[nH]c2ccc(-c3n[nH]c(=S)n3Cc3ccccc3)cc2c1C | -4% | -6 | -3 | 7 | -5 | -32*
Cc1cc(C)c2sc(N(CCCN(C)C)C(=O)c3ccc(Br)s3)nc2c1 | 65% | -6 | -20 | 6 | -7 | -3
COc1ccc(NC(=O)Nc2ccc3c(c2)CCC3)c(OC)c1 | 7% | -4 | -9 | -2 | -17 | /
COc1ccc(CNCCC(c2ccc(F)cc2)c2ccc(OC(C)C)cc2)cc1OC (stereo unspecified) | 1% | 0 | 1 | 25 | -22 | -29
COc1ccc(NS(=O)(=O)c2cc(NC(=O)c3ccccn3)ccc2OC)cc1Br | 21% | / | -51* | / | -2 | /
CCn1c(SCC(=O)Nc2ccccc2F)nnc1-c1ccoc1C | -7% | -4 | -55* | 0 | -25 | -14
COc1ccc(NS(=O)(=O)c2cccc(C(=O)N3CCN(Cc4ccc5c(c4)OCO5)CC3)c2)cc1 | -4% | -9 | 7 | 6 | -11 | -61*
COc1ccc(C(=O)NCC(c2ccco2)N(C)C)cc1S(=O)(=O)NCc1ccc(Cl)cc1 (stereo unspecified) | 28% | -7 | -97* | 1 | -21 | 2
Cc1cc(N2C(=O)CC(N3CCN(C(c4ccccc4)c4ccccc4)CC3)C2=O)no1 (stereo unspecified) | 2% | 1 | -55* | 2 | -5 | 6
CCOC(=O)c1ccc(NC(=O)CCC(=O)N2Cc3ccccc3Oc3ncccc32)cc1 | 0% | 3 | / | 37* | -12 | 9
CCc1ccccc1Nc1nc(N)nc(COC(=O)C2CCN(C(=O)c3ccc(F)cc3)CC2)n1 | -1% | -5 | 10 | 4 | 8 | -1
Cn1ncc2c(Nc3ccc([N+](=O)[O-])cc3)nc(Cl)nc21 | 4% | -4 | -11 | 18 | 0 | -17
NS(=O)(=O)c1ccc(CCNC/C=C/c2ccccc2)cc1 | 6% | -10 | -71* | 6 | -3 | -2
Cc1noc(C)c1C(=O)N1CCC1(C)C(=O)NS(=O)(=O)c1cccc(Cl)c1 (stereo unspecified) | / | / | -5 | / | 30* | /

Screens deposited in PubChem BioAssay by National Center for Advancing Translational Sciences (NCATS).
